Inconclusive results are not listed. Active and inactive are the calls of the source. Unless noted, calls come from the whole dose curve; as a rule, active = well fitted curve in the direction sought with a large enough effect; inconclusive = small, poorly fitted or top-dose-only effect, or another doubt; inactive = no such curve, though single readings can be large; an effect the other way counts as inactive or inconclusive.
Columns and labels:
[1] = HEK293 24hr Apoptosis Induction qHTS against the NCATS CANVASS Library (AID 1347359)
Method in brief: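 HEK293 cells (500/well, DMEM + 10% FBS) were exposed to compounds in an 11-point series for 24 hours at 37 degrees C, then caspase-3/7 activity was read by Caspase-Glo DEVD luciferase luminescence after 15 min.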

[2] = HPAF-II 18hr Apoptosis Induction qHTS against the NCATS CANVASS Library (AID 1347360)
Method in brief: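 HPAF-II cells at 500/well were exposed for 18 h at 37 C to an 11-point compound series. Caspase-3/7 activity was read by Caspase-Glo luminescence after 15 min at RT.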

[3] = HEK293 12hr Apoptosis Induction qHTS against the NCATS CANVASS Library (AID 1347361)
Method in brief: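 HEK293 cells (500/well) were exposed to an 11-point qHTS concentration series for 12 hours at 37 degrees C. Caspase-3/7 activity was then read by DEVD-substrate luciferase luminescence after 15 min at room temperature.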

[4] = test system: NAD(P)H diaphorase (Clostridium kluyveri); assay: Diaphorse counterscreen qHTS: Assay Interference Panel against the NCATS CANVASS Library (AID 1347362)
Method in brief: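 Clostridium kluyveri diaphorase in PBS with 0.01% Tween-20 was preincubated 15 min at room temperature in the dark with compounds (11-point series). Resorufin fluorescence (ex 525/20, em 598/25) was read 5 min after adding resazurin/NADH.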

[5] = target: Luciferin 4-monooxygenase (Photinus pyralis) (UniProt P08659); assay: Firefly luciferase counterscreen qHTS: Assay Interference Panel against the NCATS CANVASS Library (AID 1347363); note: series mostly up to about 57 µM
Luciferin 4-monooxygenase (Photinus pyralis), sequence (P08659 whole entry, looked up): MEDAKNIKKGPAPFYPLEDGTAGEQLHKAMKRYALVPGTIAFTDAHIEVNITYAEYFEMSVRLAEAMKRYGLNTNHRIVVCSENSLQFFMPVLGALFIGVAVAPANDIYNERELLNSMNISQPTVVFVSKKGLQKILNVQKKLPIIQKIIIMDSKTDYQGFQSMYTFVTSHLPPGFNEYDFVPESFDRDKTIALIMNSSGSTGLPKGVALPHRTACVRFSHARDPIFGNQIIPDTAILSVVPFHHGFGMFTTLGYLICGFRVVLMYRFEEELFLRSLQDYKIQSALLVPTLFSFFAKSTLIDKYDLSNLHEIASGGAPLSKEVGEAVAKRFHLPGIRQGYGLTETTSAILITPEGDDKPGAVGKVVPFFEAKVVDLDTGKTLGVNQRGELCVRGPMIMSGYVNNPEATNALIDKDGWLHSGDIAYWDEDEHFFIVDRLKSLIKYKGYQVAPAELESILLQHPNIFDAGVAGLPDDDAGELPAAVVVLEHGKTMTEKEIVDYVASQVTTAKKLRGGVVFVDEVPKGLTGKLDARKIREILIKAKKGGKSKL
Method in brief: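 Purified P. pyralis luciferase was added to compounds (11-point series) preincubated 15 min at room temperature with substrate containing 0.013 mM D-luciferin and 0.013 mM ATP; luminescence was read after 5 min.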

[6] = KB-8-5-11 Cancer Cell Toxicity qHTS against the NCATS CANVASS Library (AID 1347364); note: nearly all actives have a fitted effect of over 75% in size
Method in brief: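 KB-8-5-11 cells (500/well) in DMEM + 10% FBS were exposed to compounds in an 11-point qHTS series for 72 hr at 37C, 5% CO2. Viability was read by CellTiter-Glo luminescence.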

[7] = KB-3-1 Cancer Cell Toxicity qHTS against the NCATS CANVASS Library (AID 1347366); note: series mostly up to about 46 µM; nearly all actives have a fitted effect of over 75% in size
Method in brief: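 KB-3-1 cells (500/well) in DMEM with 10% FBS were exposed to compounds for 72 h at 37C. Viability was read by CellTiter-Glo luminescence.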

[8] = MCF7 Cancer Cell Toxicity qHTS against the NCATS CANVASS Library (AID 1347369)
Method in brief: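 MCF7 cells (500/well) were exposed 72 h at 37 °C to compounds in an 11-point series. Viability was read as ATP content by CellTiterGlo luminescence.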

[9] = qHTS for ATAD5 Antagonist screened against the NCATS CANVASS Library (AID 1347370); note: potency is the fitted concentration of half-maximal effect; nearly all actives have a fitted effect of over 65% in size
Method in brief: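 HEK293T cells with a stably integrated ATAD5-controlled luciferase reporter were exposed to compounds (11-pt) alongside 10 uM 5-fluorouridine as ATAD5 stabilizer for 16hr at 37C. Viability was read by CellTiter-Fluor fluorescence, then ATAD5 by luminescence.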

[10] = J3T Cancer Cell Toxicity qHTS against the NCATS CANVASS Library (AID 1347371);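 note: J3T is a canine glioma cancer cell line seeded at 500 cells per well; series mostly up to about 46 µM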
Method in brief: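 J3T dog glioma cells (500 cells/well) were exposed to compounds in an 11-point series for 72 hr at 37C, 5% CO2. Cytotoxicity was read as ATP content by CellTiterGlo luminescence.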

[11] = target: Nuclear receptor subfamily 1 group I member 3 (Homo sapiens) (UniProt Q14994); assay: qHTS for Constitutive Androstane Receptor (CAR) Antagonist screened against the NCATS CANVASS Library (AID 1347372);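 note: cells stimulated with 50 nM CITCO agonist so inhibition reflects antagonism; series mostly up to about 46 µM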
Nuclear receptor subfamily 1 group I member 3 (Homo sapiens), sequence (Q14994 whole entry, looked up): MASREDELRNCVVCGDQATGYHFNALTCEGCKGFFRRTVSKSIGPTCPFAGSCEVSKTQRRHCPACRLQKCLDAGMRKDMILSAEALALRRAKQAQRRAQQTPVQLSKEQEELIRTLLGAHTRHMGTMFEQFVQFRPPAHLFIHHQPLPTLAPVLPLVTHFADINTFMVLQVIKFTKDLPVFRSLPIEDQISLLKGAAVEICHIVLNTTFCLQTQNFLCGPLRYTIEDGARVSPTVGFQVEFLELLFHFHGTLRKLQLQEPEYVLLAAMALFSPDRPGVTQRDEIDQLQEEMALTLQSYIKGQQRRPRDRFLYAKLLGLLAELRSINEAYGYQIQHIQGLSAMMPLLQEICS
Method in brief: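 HepG2 cells stably carrying hCAR and a CYP2B6-2.2kb luciferase reporter were exposed to compounds plus 50 nM CITCO for 24hr at 37C. CAR activity was read by ONE-Glo luminescence, with viability measured first by CellTiter-Fluor.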

[12] = target: Nuclear receptor subfamily 1 group I member 3 (Homo sapiens) (UniProt Q14994); assay: qHTS for Constitutive Androstane Receptor (CAR) Agonist screened against the NCATS CANVASS Library (AID 1347373);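 note: every well also contained 1.5 µM PK11195 alongside the test compound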
Method in brief: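 HepG2 cells stably expressing hCAR and a CYP2B6-2.2kb luciferase reporter were treated for 24hr at 37C with compounds (11-point qHTS) in the presence of 1.5uM PK11195. Reporter activation was read by ONE-Glo luminescence.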

[13] = qHTS for Hypoxia signaling pathway (HIF-1) agonists against the NCATS CANVASS Library (AID 1347375); note: potency is the fitted concentration of half-maximal effect
Method in brief: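 HRE-bla ME-180 cells (beta-lactamase reporter under hypoxia responsive element) in 0.5% dialyzed FBS medium, 5 h at 37C, then compound 17 h, 11-point qHTS series. CCF4-AM FRET substrate 2 h RT; 460/530 nm emission read.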

[14] = 10-beta competent E. coli microbial cell viability qHTS against the NCATS CANVASS Library (AID 1347376); note: series mostly up to about 46 µM
Method in brief: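 10-beta competent E. coli (0.9 OD culture diluted to 0.2 OD) exposed to compounds in an 11-point qHTS series, incubated overnight at 37C, 5% CO2. Viability read as ATP by BacTiter-Glo luminescence after 20 min at room temperature.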

[15] = DH5-alpha competent E. coli microbial cell viability qHTS against the NCATS CANVASS Library (AID 1347377); settings: outcome: dose series up to 46.1 µM
Method in brief: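 DH5-alpha E. coli suspension (0.9 OD culture diluted to 0.2 OD) exposed to compounds in an 11-point series, overnight at 37C, 5% CO2. Viability read as ATP by BacTiter-Glo luminescence after 20 min at room temperature.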

[16] = qHTS for H2AX Agonists against the NCATS CANVASS Library (AID 1347378)
Method in brief: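 CHO-K1 cells (1000/well, overnight at 37C) exposed to compounds at several concentrations for 3 hr at 37C, 0.76% DMSO final. Lysates read by TR-FRET (phospho-H2AX S139 Eu-cryptate antibody / H2AX-d2 antibody) after 24 hr at room temperature; 665/615 nm ratio.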

[17] = Inflammasome Signaling qHTS Counterscreen: IL-1-beta AlphaLISA counterscreen against the NCATS CANVASS Library (AID 1347381);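 note: cell-free check with purified IL-1β in medium and no THP-1 cells; series mostly up to about 57 µM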
Method in brief: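 To flag interference with the AlphaLISA read-out, a known amount of purified IL-1-beta (4 pg) replaced cell supernatant. Detection used anti-IL-1-beta acceptor beads, biotinylated antibody and streptavidin donor beads at room temperature.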

[18] = Cytotoxicity qHTS for assessment of Hepg2 cells membrane integrity screened against the NCATS CANVASS Library (AID 1347387)
Method in brief: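 HepG2 cells (2000/well) attached overnight at 37C, then received compounds in an 11-point series at 0.59 nM - 46 uM final for 5 hr. LDH release was detected fluorometrically (ex 560/em 590 nm) with CytoTox-ONE reagent after 10 min at room temperature.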

[19] = qHTS for Activators of p53 Stress Response Pathway screened against the NCATS CANVASS Library (AID 1347388); note: potency is the fitted concentration of half-maximal effect
Method in brief: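 p53RE-bla HCT-116 cells (4000/well) were plated 5 h at 37C, exposed to compounds for 16 h at 37C over an 11-point concentration series, then loaded with CCF4 for 2 h at room temperature; 460/530 nm emission ratio read.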

[20] = qHTS assay for small molecule disruptors of mitochondrial membrane potential screened against the NCATS CANVASS Library (AID 1347389); note: series mostly up to about 46 µM; nearly all actives have a fitted effect of over 60% in size
Method in brief: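 HepG2 cells (2,000/well) were plated overnight at 37C, exposed to compound for 1 hr at 37C/5% CO2, then loaded with Mito-MPS dye for 30 min. Depolarization was read as a drop in red (590 nm) to green (535 nm) fluorescence ratio.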

[21] = qHTS for activators of dead-cell proteases activity screened against the NCATS CANVASS Library (AID 1347392);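 note: luminescence from protease leaking out of membrane-damaged cells cleaving impermeant substrate; rising signal means more cytotoxicity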
Method in brief: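 HepG2 cells (2000/well) attached 18 h at 37C, then exposed 5 h to compounds (11-point qHTS). Dead-cell protease activity read as luminescence from cell-impermeant AAF-aminoluciferin substrate after 15 min at room temperature.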

[22] = qHTS for inhibitors of ER calcium dysfunction: SERCaMP assay screened against the NCATS CANVASS Library (AID 1347393); note: potency is the fitted concentration of half-maximal effect; nearly all actives have a fitted effect of over 40% in size
Method in brief: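 qHTS in SH-SY5Y reporter cells: 16 h compound pretreatment, 4 h thapsigargin, then secreted Gaussia luciferase measured by luminescence.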

[23] = Vero-766 cells viability qHTS against the NCATS CANVASS Library: Counterscreen for Zika virus inhibition assay (AID 1347394); note: series mostly up to about 46 µM; nearly all actives have a fitted effect of over 60% in size
Method in brief: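 Vero 766 cells (1000/well), without Zika virus, were exposed to compounds for 72 h at 37C. Viability was measured by CellTiter Glo luminescence. Media-only wells served as 100% inhibition.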

[24] = Redox Reaction Profiling qHTS: Assay Interference Panel against the NCATS CANVASS Library (AID 1347401)
Method in brief: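 Resazurin (5 uM) conversion to resorufin measured with 200 uM DTT in 50 mM HEPES pH 7.3, 50 mM NaCl. Compounds tested in 11-point qHTS series. Fluorescence (ex 525/em 598 nm) read before and after 15 min dark incubation.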

[25] = qHTS for inhibitors of Rabies Virus screened against the NCATS CANVASS Library (AID 1347402; calls by dose curve; note: series mostly up to about 46 µM)
[26] = Primary qHTS for small molecule stabilizers of the endoplasmic reticulum resident proteome: Secreted ER Calcium Modulated Protein (SERCaMP) assay (AID 1508630)
Method in brief: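 GLuc-SERCaMP-expressing SH-SY5Y cells, pretreated 16 h with compound, are challenged with thapsigargin to empty ER calcium stores; after 4 h, coelenterazine is added directly to the medium and luminescence is imaged.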

Measured: Potency

COc1ccc2c3c([nH]c2c1)C(C)=NCC3
active: [9] 16.6 µM | [13] 13.3 µM | [19] 18.6 µM | [22] 27.2 µM
inactive: all other assays above

From PubChem BioAssay (NCATS)
